Reference: PubChem BioAssay (NCATS)
Values joined by “and” are separate entries in the source; they are usually repeats but may differ in a detail not shown here. Equal values may be shown once. Records with an inconclusive call do not appear. Active and inactive are the calls of the source. The call rests on the fitted dose curve; in most records, active means well fitted curve in the direction sought with a large enough effect in the signal ratio, with a control signal flat; inconclusive means small, poorly fitted or top-dose-only effect, or a change in a side signal; inactive means no such curve, though single readings can be large or run the other way; the % refers to the signal ratio.

What follows are compounds tested against Glucocorticoid receptor (Homo sapiens) (UniProt P04150) (assay: qHTS assay for small molecule agonists of glucocorticoid receptor signaling (AID 588532)). Conditions: HeLa MMTV-bla, beta-lactamase ratio, agonist, 18 h; stronger effect = higher value; percent of dexamethasone control, DMSO zero.
Chain of Glucocorticoid receptor (Homo sapiens) (P04150 whole entry, looked up): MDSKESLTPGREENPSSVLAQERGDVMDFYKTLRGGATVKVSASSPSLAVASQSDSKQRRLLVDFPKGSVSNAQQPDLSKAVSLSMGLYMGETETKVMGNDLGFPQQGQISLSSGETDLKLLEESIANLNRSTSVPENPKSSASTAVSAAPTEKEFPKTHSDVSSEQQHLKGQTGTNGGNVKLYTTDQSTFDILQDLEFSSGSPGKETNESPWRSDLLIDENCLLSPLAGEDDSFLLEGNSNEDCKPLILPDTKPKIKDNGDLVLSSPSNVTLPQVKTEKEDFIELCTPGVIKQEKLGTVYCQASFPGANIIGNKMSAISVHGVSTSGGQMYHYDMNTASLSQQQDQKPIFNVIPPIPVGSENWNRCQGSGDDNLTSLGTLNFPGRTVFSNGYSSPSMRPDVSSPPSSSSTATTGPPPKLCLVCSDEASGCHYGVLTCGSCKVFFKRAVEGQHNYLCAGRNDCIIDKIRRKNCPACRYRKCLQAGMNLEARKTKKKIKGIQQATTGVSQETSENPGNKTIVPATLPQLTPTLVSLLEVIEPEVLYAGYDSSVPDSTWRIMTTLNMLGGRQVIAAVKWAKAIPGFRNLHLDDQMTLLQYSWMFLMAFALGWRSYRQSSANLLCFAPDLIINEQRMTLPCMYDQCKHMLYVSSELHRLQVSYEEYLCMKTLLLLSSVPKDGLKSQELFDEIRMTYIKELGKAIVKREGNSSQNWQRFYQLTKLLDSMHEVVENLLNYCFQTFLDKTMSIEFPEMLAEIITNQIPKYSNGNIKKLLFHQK
From the text: NIH Chemical Genomics Center [NCGC] U.S. Environmental Protection Agency [EPA] National Institutes of Environmental Health Sciences [NIEHS] National Toxicology Program [NTP] NCGC Assay Overview The Glucocorticoid receptor (GR), a nuclear receptor subfamily member and its natural ligands includes […] etc. The GR is a validated drug target for inflammation. GR ligands such as dexamethasone are clinically available as anti-inflammatory drugs. Glucocorticoids implicate role in carbohydrate, protein and lipid metabolisms and programmed cell death. They are also a component of many chemotherapy regimens for the treatment of leukemias, lymphomas, and myelomas because of their role in the induction of apoptosis.
NCGC Assay Protocol Summary Using a beta-lactamase reporter-gene under control of glucocorticoid response element (GRE), a cell-based assay [CellSensor MMTV-bla HeLa cell line assay developed by Invitrogen] was used to measure GR ligands signaling. CellSensor MMTV-bla HeLa cells were used with assay medium containing 1% charcoal/dextran treated FBS, 0.1 mM NEAA, 1 mM sodium pyruvate and 25mM HEPES. The assay was performed in clear bottom black Greiner 1536-well plates. Dexamethasone and Mifepristine were used in the screen as agonist and antagonist positive controls respectively. Library compounds were measured for their ability to stimulate the reporter gene activity. Compounds were screened in a titration series in 1536-well format. The fluorescence intensity (405 nm excitation, 460/530 nm emission) was measured using an EnVision plate reader. Data was normalized relative to Dexamethasone control (0.1 uM, 100%), and DMSO only wells (basal, 0%). Concentration-response titration points for each compound were fitted to the Hill equation yielding concentrations of half-maximal stimulation (EC50) and maximal response (efficacy) values. qHTS protocol for GR beta-lactamase assay in agonist mode [Step] [Parameter] [Value] [Description] 1. Reagent; 6 uL; 1500 cells/well 2. Incubation; 37 C for 3-5 hrs 3. Compounds; 23 nL; 0.59 nM to 92 uM 4. Controls (Dexamethasone); 23 nL, - One column with dose response, start 4.6uM, 1:3 dilutions in duplicates - Final concentrations of 0.1 uM and 2 nM in two columns 5. Incubation; 37 C for 18 hrs 6. Detection reagent; 1 uL of CCF4-dye 7. Incubation; RT for 2 hrs 8. Detection; Fluorescence; Envision plate reader

Compound	activation
CC(C)OC(=O)c1ccccc1C(=O)OC(C)C	-6.71% (inactive)
c1ccc(B(c2ccccc2)c2ccccc2)cc1	-5.17% (inactive)
NN(c1ccccc1)c1ccccc1	-3.55% (inactive)
COC(=O)c1ccc(I)cc1S(=O)(=O)NC(=O)Nc1nc(C)nc(OC)n1	7.01% (inactive)
Cc1ccc(N=Nc2c(O)ccc3ccccc23)c([N+](=O)[O-])c1	-1.07% (inactive)
C[Si](C)(C)N[Si](C)(C)C	-9.44% (inactive)
CC(COCC(C)OC(=O)c1ccccc1)OC(=O)c1ccccc1 (stereo not given)	5.58% (inactive)
Cl[Si](Cl)(Cl)c1ccccc1	5.43% (inactive)
CCO[Si](CCC#N)(OCC)OCC	2.23% (inactive)
CNc1nc(=O)n(C2CCC(O)CC2)c(=O)n1C (stereo not given)	2.82% (inactive)
CC1(C)CC(N)CC(C)(CN)C1 (stereo not given)	10.3% (inactive)
O=C(O)c1cc2ccccc2cc1O	2.47% (inactive)
CC(C)(C)c1ccc(O)c(C(C)(C)C)c1	-9.25% (inactive)
Nc1nc(N)nc(-c2ccccc2)n1	-8.55% (inactive)
CCOC(=O)C1=NN(c2ccc(Cl)cc2Cl)C(C)(C(=O)OCC)C1 (stereo not given)	-2.41% (inactive)
CC(Cl)(Cl)C(=O)OCCOc1cc(Cl)c(Cl)cc1Cl	-10.3% (inactive)
CCCCCCCCCCCCCC(=O)OC	-4.01% (inactive)
CCC(=O)OCCc1ccccc1	-12.1% (inactive)
c1cc(-c2ccncc2)ccn1	-9.26% (inactive)
CCCCCCCCCCO	-0.536% (inactive) and 2.82% (inactive)

Compound	activation
CC(C)c1cccc(C(C)C)c1	-12.5% (inactive)
CS/C(=N\O)C(=O)N(C)C	1.45% (inactive)
CCCCCCCCCCCCCCC(=O)OC	-1.65% (inactive)
COC(=O)CSc1cc(N=c2sc(=O)n3n2CCCC3)c(F)cc1Cl	-2.45% (inactive)
CCNc1nc(NC(C)CC)nc(OC)n1 (stereo not given)	-21% (inactive)
CCCCCCCC[Si](Cl)(Cl)Cl	-0.511% (inactive)
Cc1ccc(N=Nc2c(O)ccc3ccccc23)c(C)c1	-16.9% (inactive)
Cc1cc(C)c(N)c(Cl)c1	5.1% (inactive)
c1ccc(OCCOc2ccccc2)cc1	-7.01% (inactive)
CC1(C)C(=O)NC(=O)N1CO	-5.05% (inactive)
CCCCNS(=O)(=O)c1ccccc1	-1.82% (inactive)
Fc1ccc(Br)cc1	9.16% (inactive)
CCCCOCCOCCO	-5.88% (inactive)
CCCCCCCCCCCCCCN	-4.59% (inactive)
CC/C(=C(\c1ccc(O)cc1)c1ccc(OCCN(C)C)cc1)c1ccccc1	-2.75% (inactive)
C=C(C)C(=O)OCC[N+](C)(C)C	-7.03% (inactive)
Cc1ccc(Cl)cc1Cl	-2.65% (inactive)
Oc1ccc(Nc2ccccc2)cc1	-7.61% (inactive)
CN=C(N)NCC1CCOC1 (stereo not given)	-0.0864% (inactive) and -2.61% (inactive)
C=CCCCCCCCCCC	-14.2% (inactive)
